TDP1 cell CPT – DT40-hTDP1 cell growth loss with CPT; Potency, µM (top dose mostly 46.2 µM), usual class: inhibitors; AID 686979; chicken DT40 Tdp1-/-;hTDP1 cells + 20 nM CPT, ATP luminescence, 48 h; 12% of 420,000 active; further: nearly all actives have a fitted effect of over 55% in size
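Chicken DT40 Tdp1-/- cells stably complemented with human TDP1 were seeded at 400 cells/well in medium containing 20 nM camptothecin, exposed to pin-transferred compounds, and grown at 37 °C for at least 48 hr. Viability was read as ATP luminescence.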
IL1B secr inh – blocks inflammasome-driven IL-1 beta release; THP-1 LPS/ATP IL-1B secretion, AlphaLISA, 16 h; stronger effect = lower value; 4.7% of 360,000 active; activity change, % at 57.5 µM; in the data active means activity change below about -50%; inconclusive means mostly about -30% to -49%
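Secreted IL-1B measured by AlphaLISA bead assay after 16 h compound exposure of THP-1 cells; compounds (final up to 57.5 uM) added 1 h before LPS (250 ng/mL) and ATP (1.25 mM) stimulation; lower signal means less secretion.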
ELG1 DNA repair – blocks ELG1-dependent DNA repair in HEK293T cells | HEK293T ELG1-luciferase reporter, luminescence, 16 h; DNA damage induced by 5-fluorouridine | 2.3% of 330,000 active | Potency, µM (doses to about 46.1 µM), usual class: inhibitors | AID 504467; further: nearly all actives have a fitted effect of over 55% in size
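5-Fluorouridine DNA damage + compound/DMSO, 2,000 cells/well, 16 h, 37 °C/5% CO2. ONE-Glo, 30 min RT, luminescence. Readout = decrease in reporter signal.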
TDP1 block – TDP1 (human) enzyme inhibition | recombinant TDP1, AlphaScreen DNA substrate cleavage | Potency, µM (titrated, usually from 130 µM), actives largely listed as inhibitors | 0.28% of 350,000 active | AID 485290; further: nearly all actives have a fitted effect of over 40% in size
Target sequence (Q9NUW8 whole entry, looked up): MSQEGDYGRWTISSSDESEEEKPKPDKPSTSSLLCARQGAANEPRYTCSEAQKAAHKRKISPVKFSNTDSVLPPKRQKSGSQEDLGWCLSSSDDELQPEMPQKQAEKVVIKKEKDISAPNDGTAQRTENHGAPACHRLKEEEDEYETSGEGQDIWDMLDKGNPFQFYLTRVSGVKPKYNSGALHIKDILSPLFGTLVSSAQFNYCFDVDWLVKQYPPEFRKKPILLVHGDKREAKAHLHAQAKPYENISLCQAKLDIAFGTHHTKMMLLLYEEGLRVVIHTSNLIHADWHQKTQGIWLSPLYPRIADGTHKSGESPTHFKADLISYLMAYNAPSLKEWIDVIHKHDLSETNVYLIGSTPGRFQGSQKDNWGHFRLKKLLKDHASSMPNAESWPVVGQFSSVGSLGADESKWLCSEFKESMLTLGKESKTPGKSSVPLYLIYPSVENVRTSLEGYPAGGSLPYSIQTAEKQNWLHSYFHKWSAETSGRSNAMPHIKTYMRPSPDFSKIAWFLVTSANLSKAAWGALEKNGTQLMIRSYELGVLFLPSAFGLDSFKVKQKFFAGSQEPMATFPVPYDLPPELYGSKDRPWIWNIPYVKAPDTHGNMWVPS
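Compounds were preincubated with Tdp1 (1 nM final) for 15 min at room temperature before substrate (15 nM final) started a 5 min reaction; beads (10 ug/ml final) were then added for 10 min before AlphaScreen detection.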
TDP1 cell noCPT – qHTS for Inhibitors of human tyrosyl-DNA phosphodiesterase 1 (TDP1): qHTS in cells in absence of CPT | DT40 Tdp1-/- hTDP1 cells, no CPT, ATP luminescence, 48 h | Potency, µM (top dose mostly 46.2 µM), usual class: inhibitors | 15% of 420,000 active; further: nearly all actives have a fitted effect of over 55% in size
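Growth of hTDP1-complemented DT40 Tdp1-knockout cells is measured by ATP luminescence after at least 48 hr compound exposure at 37 °C, with DMSO substituting for the 20 nM CPT used in the parallel screen.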
Giardia killer – Giardia lamblia killing; Giardia lamblia trophozoite viability; activity change, % at 7.66 µM, hits read low; 0.15% of 340,000 active; AID 540267; in the data active means activity change below about -80%; inconclusive means between about -30% and that limit;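 further: parasites exposed to compound for two days anaerobically before the ATP read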
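Compounds were tested on trophozoites seeded at 100 cells/well and held 48 hrs at 37 deg C anaerobically. An ATP-based luminescent kit measured the remaining live cells.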
Each line names hits and unclear results; the compound was inactive in the other large screens; ! = not active in a repeat. Compounds with a hit are over-represented: about 19% of the library has one in this group of screens. Unless noted, the call rests on the fitted dose curve; in most records, active means well fitted curve in the direction sought with a large enough effect; inconclusive means small, poorly fitted or top-dose-only effect, or another doubt; inactive means no such curve, though single readings can be large; an effect the other way counts as inactive or inconclusive.

CS(=O)(=O)N(CC(=O)N1CCOCC1)Cc1ccc(Cl)cc1	none
CCCCNc1nc2c(c(=O)n(C)c(=O)n2C)n1CC(O)COc1ccccc1C (centres undefined)	TDP1 cell CPT 21µM, TDP1 cell noCPT 18µM (no result: IL1B secr inh, ELG1 DNA repair, TDP1 block, Giardia killer)
Cc1noc(C)c1S(=O)(=O)NCc1cccc(Cl)c1	none
C[C@H](NC(N)=O)C(=O)N1CCN(S(=O)(=O)c2ccc3ccccc3c2)CC1	none
CC(C)C(C)NC(=O)COc1ccc(-c2ccccc2)cc1 (centres undefined)	TDP1 cell CPT 18µM, TDP1 cell noCPT 21µM
CC(=O)c1ccc(NC(=O)c2ccn(C(=O)OCC(C)C)n2)cc1	ELG1 DNA repair inconclusive, TDP1 cell noCPT inconclusive
COc1ccccc1C(=O)Nc1cccc(OCc2cc(=O)n3c4c(sc3n2)CCCC4)c1	none (no result: IL1B secr inh, ELG1 DNA repair, Giardia killer)
Cc1ccc(C(=O)c2cc([N+](=O)[O-])ccc2N2CC(C)OC(C)C2)cc1 (centres undefined)	TDP1 cell CPT 5.8µM, TDP1 cell noCPT 3.3µM
O=C(COC(=O)c1ccccc1O)NCCC1=CCCCC1	ELG1 DNA repair inconclusive, TDP1 cell noCPT 18µM
Cc1cccc(NC(=S)NCCSc2ccc(Cl)cc2)c1	IL1B secr inh -105
C[C@@H]1CN([C@H](C)CO)S(=O)(=O)c2ccc(-c3ccc(C(=O)N(C)C)cc3)cc2O[C@H]1CN(C)C(=O)Cc1ccccn1	none (no result: ELG1 DNA repair, TDP1 block, Giardia killer)
CCC[C@H]1COCCS(=O)(=O)N1Cc1cccc(F)c1	none (no result: IL1B secr inh, ELG1 DNA repair, TDP1 block, Giardia killer)
COc1ccc(C(=O)C=CNNC(=O)c2ccc(Cl)cc2)cc1	TDP1 cell CPT 3.3µM, TDP1 cell noCPT inconclusive (no result: TDP1 block)
Cc1cccc(-c2c3c(=O)n(C)c(=O)n(C)c3cn2C2CCCCC2)c1	TDP1 cell CPT inconclusive, ELG1 DNA repair inconclusive, TDP1 cell noCPT 16µM
O=C(CCCN1C(=O)c2ccccc2C1=O)NCCN1C(=O)S/C(=C\c2cccs2)C1=O	TDP1 cell CPT inconclusive, TDP1 cell noCPT inconclusive
COc1cc(NC(=O)C2=C(N3CCOCC3)/C(=C\c3ccc(N(C)C)cc3)CCC2)cc(OC)c1OC	TDP1 cell CPT 7.3µM, ELG1 DNA repair inconclusive, TDP1 cell noCPT 2.9µM
CN(C(=O)c1cc(S(=O)(=O)N2CCc3ccccc32)cn1C)C1CCCCC1	TDP1 cell CPT 20.6µM, TDP1 cell noCPT 18.4µM (no result: TDP1 block)
CCCCC(=O)Nc1nc(-c2ccc(S(=O)(=O)N3CCOCC3)cc2)cs1	TDP1 cell CPT inconclusive, ELG1 DNA repair inconclusive, TDP1 cell noCPT 18µM
O=S1(=O)NC(=NCCOCCO)c2ccccc21	none
Cc1csc(NC(=O)C2CC(=O)N(Cc3ccco3)C2)n1 (centres undefined)	none
Fc1ccc(-c2ccc3c(c2)C2CC3CCN2Cc2ccc3c(c2)OCO3)cc1 (centres undefined)	TDP1 cell CPT inconclusive, TDP1 cell noCPT 16µM (no result: ELG1 DNA repair, TDP1 block)
CC(C)C(NS(C)(=O)=O)c1nnc2n1CCN(Cc1cccc3ncccc13)CC2 (centres undefined)	none (no result: IL1B secr inh, ELG1 DNA repair, TDP1 block, Giardia killer)
CCCC[C@H]1COCCS(=O)(=O)N1Cc1cccc(F)c1	TDP1 cell CPT inconclusive, TDP1 cell noCPT 13µM! (no result: TDP1 block)
Cc1cc(C)c(OCC(=O)Nc2ccccc2N2CCOCC2)c(C)c1	TDP1 cell CPT 14µM, ELG1 DNA repair 0.82µM, TDP1 cell noCPT 22µM
CN1CCN(c2ccc(NC(=S)NC(=O)c3cccc4ccccc34)cc2)CC1	TDP1 cell CPT 23µM, IL1B secr inh -100, TDP1 cell noCPT 12µM
CCOC(=O)c1ccc(NC(=O)c2c(C)nn(-c3ccc(F)cc3)c2-n2cccc2)cc1	none (no result: TDP1 cell CPT, IL1B secr inh, ELG1 DNA repair, TDP1 cell noCPT, Giardia killer)
CCCCC1NC(=S)N(C2CCCCC2)C1=O (centres undefined)	TDP1 cell CPT inconclusive, TDP1 cell noCPT inconclusive
Cn1c(=O)c2c(nc(SCc3nc(N)nc(N4CCCCC4)n3)n2C)n(C)c1=O	TDP1 cell CPT 21µM, ELG1 DNA repair inconclusive, TDP1 cell noCPT 23µM
CC(NNC(=S)N1CCN(c2ccccn2)CC1)c1nccc2ccccc12 (centres undefined)	TDP1 cell CPT 0.0092µM, IL1B secr inh -101, TDP1 cell noCPT 0.018µM (no result: ELG1 DNA repair, TDP1 block)
Cc1cc(C)nc(Nc2n[nH]c(COc3ccc4ccccc4c3)n2)n1	none
O=C(CCCc1nc(-c2ccccc2)no1)Nc1cc(C(F)(F)F)cc(C(F)(F)F)c1	TDP1 cell CPT inconclusive, TDP1 cell noCPT 23µM (no result: IL1B secr inh, ELG1 DNA repair, Giardia killer)
CCc1c(C)nc2cc(-c3ccc(OC)c(OC)c3)nn2c1NCC1CC1	TDP1 cell CPT 13µM, IL1B secr inh -94, ELG1 DNA repair 15µM, TDP1 cell noCPT 16µM
CC(OC(=O)CSc1ccc(F)cc1)C(=O)NC1(C#N)CCCCC1 (centres undefined)	none
CC(OC(=O)CCCNC(=O)c1ccc(Cl)cc1)C(=O)N(C)Cc1ccccc1 (centres undefined)	TDP1 cell CPT inconclusive, ELG1 DNA repair inconclusive, TDP1 cell noCPT inconclusive
O=C(NNC(=O)C1COc2ccccc2O1)c1ccccc1O (centres undefined)	TDP1 cell CPT inconclusive, TDP1 cell noCPT 16.4µM
COCCn1c(SCc2ccccc2F)nc2c([nH]c3ccccc32)c1=O	TDP1 cell CPT inconclusive, TDP1 cell noCPT inconclusive (no result: IL1B secr inh, ELG1 DNA repair, Giardia killer)

High-throughput results from PubChem.
